Results on 24 compounds are retold here after PubChem BioAssay (EPA / NIEHS).

Results filed as inconclusive are left out. Calls of active or inactive are those of the source. The calls were made as follows: active = hit-call score of the fitted dose curve at least 0.9, where 1 is the maximum; inconclusive = response in the unintended direction; inactive = score below 0.9.

Test [1] addresses human CYP2D6, CYP2D6 (gene 1565) (UniProt P10635). Nature of the test: NVS_ADME_hCYP2D6: NovaScreen (NVS) CYP450-related Enzyme Activity (ADME) Assay for human CYP2D6 (AID 2283107). A digest of the protocol: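 Biochemical fluorescence assay, insect-cell-derived enzyme. Read at 1 h; inhibition taken from loss of signal against acetonitrile. Screened at 10 uM in duplicate, with concentration series for actives.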

Test [2] addresses human Esterase Plasma (ES), BCHE (gene 590) (UniProt P06276). Nature of the test: NVS_ENZ_hES: NovaScreen (NVS) Enzymatic Assay for human Esterase Plasma (ES) (AID 2283157). The essentials:
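Chemicals were added to plasma-extracted human enzyme in a cell-free format, and activity was read colorimetrically after 0.25 hour. Activity loss was referenced to DMSO; concentration-response top dose was 50 uM.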

In test [3] the target is guinea pig Opioid, Kappa 1 Receptor (OpiateK), OPRK1 (gene 100135587) (UniProt P41144). Nature of the test: NVS_GPCR_gOpiateK: NovaScreen (NVS) G Protein-Coupled Receptor Assay for guinea pig Opioid, Kappa 1 Receptor (OpiateK) (AID 2283252).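 Also: active means reduced radioligand binding relative to DMSO.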 A digest of the protocol: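 Signal is scintillation counts of filter-trapped radioligand bound to guinea pig cerebellar membrane receptor, measured 2 hours post-dosing. Activity is loss of binding versus DMSO, first at 25 uM in duplicate, then as concentration series for actives.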
Chain of guinea pig Opioid, Kappa 1 Receptor (OpiateK), OPRK1 (gene 100135587) (P41144 whole entry, looked up): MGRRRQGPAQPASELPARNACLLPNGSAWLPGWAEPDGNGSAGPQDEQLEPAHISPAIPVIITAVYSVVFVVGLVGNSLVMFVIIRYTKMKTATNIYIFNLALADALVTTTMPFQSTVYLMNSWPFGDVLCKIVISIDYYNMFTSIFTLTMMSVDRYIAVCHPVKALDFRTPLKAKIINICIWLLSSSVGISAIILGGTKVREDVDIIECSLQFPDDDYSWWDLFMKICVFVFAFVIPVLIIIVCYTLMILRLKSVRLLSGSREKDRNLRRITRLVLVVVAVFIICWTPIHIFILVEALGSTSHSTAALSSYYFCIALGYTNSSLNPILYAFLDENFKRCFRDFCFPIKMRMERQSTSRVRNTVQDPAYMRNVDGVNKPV

Test [4] deals with human Ephrin type-A Receptor 1 (EphA1), EPHA1 (gene 2041) (UniProt P21709). Nature of the test: NVS_ENZ_hEphA1: NovaScreen (NVS) Enzymatic Assay for human Ephrin type-A Receptor 1 (EphA1) (AID 2283158).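 Also: activity is signal loss versus DMSO meaning EphA1 kinase inhibition.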 The essentials: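 Here the EphA1 protein is recombinant and the substrate fluorescent, with electrophoretic separation before fluorescence detection at 1 hour. Signal loss against DMSO defines activity; plate controls included; follow-up concentration series reach 50 uM.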
Chain of human Ephrin type-A Receptor 1 (EphA1), EPHA1 (gene 2041) (P21709 whole entry, looked up): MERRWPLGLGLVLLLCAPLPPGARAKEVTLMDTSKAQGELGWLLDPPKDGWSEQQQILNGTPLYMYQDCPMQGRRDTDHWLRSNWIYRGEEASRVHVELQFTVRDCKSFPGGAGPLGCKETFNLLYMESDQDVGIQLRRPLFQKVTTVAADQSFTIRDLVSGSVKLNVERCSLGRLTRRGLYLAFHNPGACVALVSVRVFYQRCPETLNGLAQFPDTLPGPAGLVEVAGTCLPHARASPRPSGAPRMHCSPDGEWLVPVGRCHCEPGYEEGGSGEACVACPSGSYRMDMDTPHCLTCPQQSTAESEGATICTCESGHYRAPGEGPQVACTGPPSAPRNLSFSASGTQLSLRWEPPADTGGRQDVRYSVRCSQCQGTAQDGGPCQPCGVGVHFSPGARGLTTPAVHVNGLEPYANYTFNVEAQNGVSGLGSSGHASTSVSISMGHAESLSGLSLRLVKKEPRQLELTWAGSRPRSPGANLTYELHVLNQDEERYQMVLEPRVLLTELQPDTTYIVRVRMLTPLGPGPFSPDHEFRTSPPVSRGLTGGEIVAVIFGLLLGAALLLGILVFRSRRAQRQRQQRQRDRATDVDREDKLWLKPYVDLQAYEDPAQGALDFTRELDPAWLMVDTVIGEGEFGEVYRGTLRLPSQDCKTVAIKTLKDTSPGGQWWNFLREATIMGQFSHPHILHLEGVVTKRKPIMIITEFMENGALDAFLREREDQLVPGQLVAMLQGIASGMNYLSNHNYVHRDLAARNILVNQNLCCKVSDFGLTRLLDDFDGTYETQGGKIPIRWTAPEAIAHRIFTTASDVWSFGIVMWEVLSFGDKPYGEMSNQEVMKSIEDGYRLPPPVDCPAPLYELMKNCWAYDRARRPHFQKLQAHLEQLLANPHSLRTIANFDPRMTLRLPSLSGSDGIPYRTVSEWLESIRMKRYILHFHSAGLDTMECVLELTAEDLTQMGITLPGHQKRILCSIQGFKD

For test [5], the target named is human Dual Specificity Protein Phosphatase 3 (DUSP3), DUSP3 (gene 1845) (UniProt P51452). Nature of the test: NVS_ENZ_hDUSP3: NovaScreen (NVS) Enzymatic Assay for human Dual Specificity Protein Phosphatase 3 (DUSP3) (AID 2283152). The essentials: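 Cell-free assay with recombinant human DUSP3 and fluorogenic substrate, read by fluorescence intensity. Primary screen ran duplicate at 25 uM; actives followed up in concentration series; loss of signal versus DMSO scored.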
Chain of human Dual Specificity Protein Phosphatase 3 (DUSP3), DUSP3 (gene 1845) (P51452 whole entry, looked up): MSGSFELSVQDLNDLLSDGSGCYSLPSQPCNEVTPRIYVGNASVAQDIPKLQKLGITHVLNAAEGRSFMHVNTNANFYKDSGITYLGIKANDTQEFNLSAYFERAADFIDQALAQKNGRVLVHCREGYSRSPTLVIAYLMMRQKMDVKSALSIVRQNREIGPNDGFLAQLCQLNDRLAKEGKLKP

Test [6] deals with Cytochrome P450 2C19 (Homo sapiens) (UniProt P33261). Nature of the test: NVS_ADME_hCYP2C19: NovaScreen (NVS) CYP450-related Enzyme Activity (ADME) Assay for human CYP2C19 (AID 2283113).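 Also: potency for inhibition seen as loss of fluorescent signal.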 The essentials: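 Biochemical CYP2C19 inhibition screen: insect-cell recombinant protein plus fluorescent substrate, 1 h, fluorescence intensity. Acetonitrile defined baseline activity. Single 10 uM concentration in duplicate, with concentration-response follow-up for actives.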

Test [7] has as its target Cytochrome P450 3A4 (Homo sapiens) (UniProt P08684). Nature of the test: NVS_ADME_hCYP3A4: NovaScreen (NVS) CYP450-related Enzyme Activity (ADME) Assay for human CYP3A4 (AID 2283110). A digest of the protocol:
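Compounds were first screened in duplicate at 10 uM against recombinant CYP3A4 produced in insect cells, then actives were run in concentration series. Enzyme activity was measured by fluorescence after 0.33 hour, with acetonitrile as baseline.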

For test [8], the target named is sheep Cyclooxygenase-1 (Cox1), PTGS1 (gene 443551) (UniProt P05979). Nature of the test: NVS_ENZ_oCOX1: NovaScreen (NVS) Enzymatic Assay for sheep Cyclooxygenase-1 (Cox1) (AID 2283239).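 Also: actives reduce cyclooxygenase activity so potencies are for inhibitors.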 A digest of the protocol: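 Tested in duplicate at 25 uM, then in concentration series if active, against seminal vesicle extract from sheep. Enzyme activity was measured colorimetrically at 0.66 hour and normalised to DMSO.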
Chain of sheep Cyclooxygenase-1 (Cox1), PTGS1 (gene 443551) (P05979 whole entry, looked up): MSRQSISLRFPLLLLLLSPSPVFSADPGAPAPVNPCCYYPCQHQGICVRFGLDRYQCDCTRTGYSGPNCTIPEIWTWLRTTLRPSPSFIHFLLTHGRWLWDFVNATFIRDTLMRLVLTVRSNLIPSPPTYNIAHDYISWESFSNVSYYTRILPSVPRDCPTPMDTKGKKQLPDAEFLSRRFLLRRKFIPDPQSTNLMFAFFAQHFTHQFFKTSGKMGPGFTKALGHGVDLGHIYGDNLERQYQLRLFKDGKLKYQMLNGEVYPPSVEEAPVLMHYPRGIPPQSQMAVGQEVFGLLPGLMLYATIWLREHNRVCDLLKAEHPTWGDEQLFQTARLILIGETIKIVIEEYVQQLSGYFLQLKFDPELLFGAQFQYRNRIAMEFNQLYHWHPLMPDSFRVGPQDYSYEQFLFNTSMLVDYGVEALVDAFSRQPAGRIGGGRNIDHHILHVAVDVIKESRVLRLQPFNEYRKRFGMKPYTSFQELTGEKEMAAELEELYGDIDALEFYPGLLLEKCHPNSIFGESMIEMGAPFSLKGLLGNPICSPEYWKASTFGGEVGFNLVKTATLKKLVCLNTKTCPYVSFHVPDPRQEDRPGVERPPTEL

Test [9] deals with rat CYP2C11, Cyp2c11 (gene 29277) (UniProt P08683). Nature of the test: NVS_ADME_rCYP2C11: NovaScreen (NVS) CYP450-related Enzyme Activity (ADME) Assay for rat CYP2C11 (AID 2283118). The essentials: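 Cell-free recombinant rat enzyme with fluorescent substrate; readout 0.33 h after dosing, loss of signal versus acetonitrile control. Initial duplicate single-point at 10 uM; actives rerun in concentration series.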

The target of test [10] is human Caspase 5 (CASP5), CASP5 (gene 838) (UniProt P51878). Nature of the test: NVS_ENZ_hCASP5: NovaScreen (NVS) Enzymatic Assay for human Caspase 5 (CASP5) (AID 2283137). The essentials:
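Cell-free protease assay with bacterially expressed CASP5 and a fluorescent substrate, measured at 2 h. Values fitted relative to DMSO as baseline, from concentration-response series topping at 50 uM.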

Test [11] concerns the target human CYP1A2, CYP1A2 (gene 1544) (UniProt P05177). Nature of the test: NVS_ADME_hCYP1A2: NovaScreen (NVS) CYP450-related Enzyme Activity (ADME) Assay for human CYP1A2 (AID 2283102). The essentials: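 Inhibition scored as decrease in fluorescent product versus acetonitrile negative control. Enzyme: insect-cell recombinant human CYP1A2, substrate-specific, cell-free. Reading at 0.5 h; 10 uM duplicate initial screen with positive and negative controls on every plate.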

The target of test [12] is rat Constitutive Nitric Oxide Synthase (CNOS), Nos1 (gene 24598) (UniProt P29476). Nature of the test: NVS_ENZ_rCNOS: NovaScreen (NVS) Enzymatic Assay for rat Constitutive Nitric Oxide Synthase (CNOS) (AID 2283236). The essentials:
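Enzyme activity in rat brain membrane preparation, read 1 h after dosing by filter-based radiometric scintillation counting. Primary screen in duplicate at 25 uM; actives (e.g., ≥30% inhibition) then run in concentration-response up to 50 uM.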

Test [13] concerns the target human Beta-secretase (BACE), BACE1 (gene 23621) (UniProt P56817). Nature of the test: NVS_ENZ_hBACE: NovaScreen (NVS) Enzymatic Assay for human Beta-secretase (BACE) (AID 2283140).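 Also: hits are inhibitors that reduce fluorescent substrate signal versus DMSO.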 A digest of the protocol: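 Recombinant BACE1 (SF9 extract) incubated with compound and fluorescent substrate, 1 h. Plates carried positive and DMSO negative controls. Initial single dose 25 uM, duplicate; confirmation by concentration series.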

Test [14] has as its target human Phosphoinositide 3-kinase alpha (PI3Ka), PIK3CA (gene 5290) (UniProt P42336). Nature of the test: NVS_ENZ_hPI3Ka: NovaScreen (NVS) Enzymatic Assay for human Phosphoinositide 3-kinase alpha (PI3Ka) (AID 2283196). A digest of the protocol: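 Duplicate single-point screen (25 uM), then singleton dose-response (max 50 uM) for compounds meeting the threshold. Cell-free kinase reaction, 1 h; fluorescent mobility-shift readout.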

Chain of human Caspase 5 (CASP5), CASP5 (gene 838) (P51878 whole entry, looked up): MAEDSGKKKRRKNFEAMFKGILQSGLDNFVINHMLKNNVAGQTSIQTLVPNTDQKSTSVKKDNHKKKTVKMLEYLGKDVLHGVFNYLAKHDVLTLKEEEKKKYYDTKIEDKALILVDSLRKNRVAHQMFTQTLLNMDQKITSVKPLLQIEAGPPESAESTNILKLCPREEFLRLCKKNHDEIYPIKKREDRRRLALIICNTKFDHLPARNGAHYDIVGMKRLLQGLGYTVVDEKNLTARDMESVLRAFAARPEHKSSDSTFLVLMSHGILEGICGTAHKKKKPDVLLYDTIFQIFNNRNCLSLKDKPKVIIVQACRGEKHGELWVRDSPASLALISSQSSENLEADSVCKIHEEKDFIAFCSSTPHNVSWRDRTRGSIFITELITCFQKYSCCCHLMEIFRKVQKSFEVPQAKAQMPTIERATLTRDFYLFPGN
Chain of human CYP2D6, CYP2D6 (gene 1565) (P10635 whole entry, looked up): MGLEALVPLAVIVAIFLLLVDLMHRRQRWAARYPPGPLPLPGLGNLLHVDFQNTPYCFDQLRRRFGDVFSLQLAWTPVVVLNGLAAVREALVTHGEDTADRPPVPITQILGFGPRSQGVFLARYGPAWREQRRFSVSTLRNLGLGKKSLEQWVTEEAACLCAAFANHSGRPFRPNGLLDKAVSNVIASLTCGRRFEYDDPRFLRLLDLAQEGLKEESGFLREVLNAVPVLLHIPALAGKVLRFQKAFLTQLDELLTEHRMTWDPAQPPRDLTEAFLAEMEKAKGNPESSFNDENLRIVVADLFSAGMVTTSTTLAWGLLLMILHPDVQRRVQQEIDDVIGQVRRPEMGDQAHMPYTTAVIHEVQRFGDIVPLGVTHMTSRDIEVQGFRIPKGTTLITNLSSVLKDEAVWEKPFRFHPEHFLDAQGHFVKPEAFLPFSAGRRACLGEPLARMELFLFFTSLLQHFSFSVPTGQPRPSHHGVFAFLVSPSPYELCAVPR
Chain of Cytochrome P450 3A4 (Homo sapiens) (P08684 whole entry, looked up): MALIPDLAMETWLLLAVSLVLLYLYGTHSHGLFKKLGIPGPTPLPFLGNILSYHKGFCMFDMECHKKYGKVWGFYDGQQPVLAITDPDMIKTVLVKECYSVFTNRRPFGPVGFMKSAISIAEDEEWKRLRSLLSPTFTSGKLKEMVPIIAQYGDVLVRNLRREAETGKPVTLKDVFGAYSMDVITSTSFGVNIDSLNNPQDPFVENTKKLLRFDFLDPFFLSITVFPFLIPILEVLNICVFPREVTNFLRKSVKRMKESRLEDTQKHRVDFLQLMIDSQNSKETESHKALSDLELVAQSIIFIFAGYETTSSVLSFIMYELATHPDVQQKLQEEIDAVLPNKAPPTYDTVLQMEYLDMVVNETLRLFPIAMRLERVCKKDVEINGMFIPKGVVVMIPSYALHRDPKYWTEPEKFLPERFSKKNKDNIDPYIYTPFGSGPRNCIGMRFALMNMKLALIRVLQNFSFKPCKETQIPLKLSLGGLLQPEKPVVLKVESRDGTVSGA
Chain of human Esterase Plasma (ES), BCHE (gene 590) (P06276 whole entry, looked up): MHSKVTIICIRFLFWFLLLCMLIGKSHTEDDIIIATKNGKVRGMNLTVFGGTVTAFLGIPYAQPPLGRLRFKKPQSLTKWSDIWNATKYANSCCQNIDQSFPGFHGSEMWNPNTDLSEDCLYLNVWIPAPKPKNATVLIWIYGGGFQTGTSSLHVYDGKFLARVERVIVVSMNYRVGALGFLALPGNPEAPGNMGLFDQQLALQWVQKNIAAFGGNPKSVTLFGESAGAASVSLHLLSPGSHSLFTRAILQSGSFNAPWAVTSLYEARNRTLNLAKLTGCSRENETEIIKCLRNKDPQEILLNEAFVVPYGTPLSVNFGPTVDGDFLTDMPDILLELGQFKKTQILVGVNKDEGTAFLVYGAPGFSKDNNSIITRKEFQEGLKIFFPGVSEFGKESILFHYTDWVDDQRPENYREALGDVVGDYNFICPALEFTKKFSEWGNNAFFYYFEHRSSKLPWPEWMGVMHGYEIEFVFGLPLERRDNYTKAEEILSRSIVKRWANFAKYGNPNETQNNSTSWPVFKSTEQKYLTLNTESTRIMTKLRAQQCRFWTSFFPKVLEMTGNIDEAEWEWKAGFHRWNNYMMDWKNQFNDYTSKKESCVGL
Chain of human Beta-secretase (BACE), BACE1 (gene 23621) (P56817 whole entry, looked up): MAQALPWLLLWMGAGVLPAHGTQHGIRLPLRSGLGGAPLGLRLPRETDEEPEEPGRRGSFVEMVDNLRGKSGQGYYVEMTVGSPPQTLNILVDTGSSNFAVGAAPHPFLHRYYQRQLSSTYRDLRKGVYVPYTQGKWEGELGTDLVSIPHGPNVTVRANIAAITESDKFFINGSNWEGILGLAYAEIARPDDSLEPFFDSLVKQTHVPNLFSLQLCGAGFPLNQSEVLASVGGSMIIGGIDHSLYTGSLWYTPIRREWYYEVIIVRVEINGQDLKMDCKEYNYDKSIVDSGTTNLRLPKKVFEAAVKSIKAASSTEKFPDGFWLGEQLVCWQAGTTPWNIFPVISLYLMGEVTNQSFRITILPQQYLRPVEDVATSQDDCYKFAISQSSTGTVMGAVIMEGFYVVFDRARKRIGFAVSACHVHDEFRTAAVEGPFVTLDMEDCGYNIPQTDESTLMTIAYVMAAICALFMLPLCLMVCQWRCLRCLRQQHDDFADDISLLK

With `CC(C)[N+](C)(CCOC(=O)C1c2ccccc2Oc2ccccc21)C(C)C`, the AC50 in [1] was 0.741 µM (active); in [2], 2.02 µM (active); in [3], 11.1 µM (active).

As to `C=C(C)OC(C)=O`, the call in [4] was inactive. Take `C=CC(=O)NC(C)(C)C`: the AC50 in test [5] is 13.6 µM (active).

Regarding `CC(C)CCCCCOC(=O)CS`, the AC50 in [5] was 25 µM (active). `Cc1cc(C)n(CO)n1`: the compound was called inactive in test [1]. Further, the AC50 in test [6] was 4.01 µM (active). As to `CC1=C(O)C(=O)C(C)O1` (configuration not stated), the call in test [7], in test [4] and in test [8] was inactive. Take `C=CC(=O)OCCCCCCCC(C)C`: the AC50 in test [6] was 1.67 µM (active). For the same compound, in test [4], the call was inactive.

With `Cc1c(O)cccc1O`, in test [7], the outcome was inactive. Further, in test [8], the AC50 was 5.06 µM (active).

On to `CCOC(=O)C1=NOC(c2ccccc2)(c2ccccc2)C1`, for which the concentration at half-maximal activity (AC50) in test [6] is 1.8 µM (active). In addition, the compound was classed as inactive in test [9] and in [10]. As for `CCc1occc(=O)c1O`, the AC50 in test [1] was 3.97 µM (active); in [8] it was 0.243 µM (active). In the case of `Fc1ccc(Br)cc1`, the outcome in [10] and in test [2] was inactive. Further, the AC50 in [5] is 13.7 µM (active). As to `CC=C(C)C(C)=O`, the result in test [4] was inactive. `Cc1ccc([N+](=O)[O-])cc1N`: in [11], the compound was classed as inactive. The half-maximal activity concentration (AC50) is 4.92 µM (active) in test [6] and 7.96 µM (active) in test [12]. On to `Oc1c(Cl)cc(Cl)c(Cl)c1Cl`, for which the call in test [7] and in test [8] was inactive. As to `COC(OC)(C(=O)c1ccccc1)c1ccccc1`, the AC50 in test [13] was 43.1 µM (active); in test [3] it was 13.6 µM (active). The call in test [4] and in test [8] was inactive.

Regarding `COc1ccc(C(=O)/C(Br)=C\C(=O)O)cc1`, the AC50 in test [10] was 18.5 µM (active); in test [13], 39.1 µM (active); in [8], 25 µM (active). On to `CCOC(=O)/C=C\C(=O)OCC`, for which the outcome in test [10] was inactive. Also, the AC50 in test [5] is 14.7 µM (active). Turning to `CC(C)CO`, in test [4], the outcome was inactive. In the case of `CC/C=C\CCOC(=O)c1ccccc1O`, the compound was classed as inactive in test [4]. The same measure, in the same setting: as for `Nc1ncnc2nc[nH]c12`, the entry is “inactive”. Take `c1ccc2sc(SSN3CCOCC3)nc2c1`: the AC50 in test [6] is 0.01 µM (active); in test [5], 1.39 µM (active).

Consider `CC(=O)CC(=O)Nc1ccccc1C`, for which, in test [4], the result was inactive. `CO[Si](CCCS)(OC)OC`: the AC50 is 25 µM (active) in [10] and 39 µM (active) in test [14]. Take `O=C(Oc1ccccc1)c1ccccc1C(=O)Oc1ccccc1`: the compound was classed as inactive in [4].

In general, AC50 refers to the concentration giving half of the maximal activity seen.
